Results: the supplement of paper PMC11732987, “Enantioselective OTUD7B fragment discovery through chemoproteomics screening and high-throughput optimisation” (Communications Chemistry, 2025)

Legend:
Assay in all cases: log2 ratio of Biotin-Ahx-Ub-VS probe labelling (fragment/DMSO); higher = less target engagement (more negative = stronger competition), active = hit call of the paper (q ≤ 0.05, log2 ratio ≤ -1)
Conditions in all cases: compound concentration: 200 uM; treatment time: 3 h
ALG13 = target: T1, ALG13 (UniProt Q9NP73)
T1 sequence (whole entry): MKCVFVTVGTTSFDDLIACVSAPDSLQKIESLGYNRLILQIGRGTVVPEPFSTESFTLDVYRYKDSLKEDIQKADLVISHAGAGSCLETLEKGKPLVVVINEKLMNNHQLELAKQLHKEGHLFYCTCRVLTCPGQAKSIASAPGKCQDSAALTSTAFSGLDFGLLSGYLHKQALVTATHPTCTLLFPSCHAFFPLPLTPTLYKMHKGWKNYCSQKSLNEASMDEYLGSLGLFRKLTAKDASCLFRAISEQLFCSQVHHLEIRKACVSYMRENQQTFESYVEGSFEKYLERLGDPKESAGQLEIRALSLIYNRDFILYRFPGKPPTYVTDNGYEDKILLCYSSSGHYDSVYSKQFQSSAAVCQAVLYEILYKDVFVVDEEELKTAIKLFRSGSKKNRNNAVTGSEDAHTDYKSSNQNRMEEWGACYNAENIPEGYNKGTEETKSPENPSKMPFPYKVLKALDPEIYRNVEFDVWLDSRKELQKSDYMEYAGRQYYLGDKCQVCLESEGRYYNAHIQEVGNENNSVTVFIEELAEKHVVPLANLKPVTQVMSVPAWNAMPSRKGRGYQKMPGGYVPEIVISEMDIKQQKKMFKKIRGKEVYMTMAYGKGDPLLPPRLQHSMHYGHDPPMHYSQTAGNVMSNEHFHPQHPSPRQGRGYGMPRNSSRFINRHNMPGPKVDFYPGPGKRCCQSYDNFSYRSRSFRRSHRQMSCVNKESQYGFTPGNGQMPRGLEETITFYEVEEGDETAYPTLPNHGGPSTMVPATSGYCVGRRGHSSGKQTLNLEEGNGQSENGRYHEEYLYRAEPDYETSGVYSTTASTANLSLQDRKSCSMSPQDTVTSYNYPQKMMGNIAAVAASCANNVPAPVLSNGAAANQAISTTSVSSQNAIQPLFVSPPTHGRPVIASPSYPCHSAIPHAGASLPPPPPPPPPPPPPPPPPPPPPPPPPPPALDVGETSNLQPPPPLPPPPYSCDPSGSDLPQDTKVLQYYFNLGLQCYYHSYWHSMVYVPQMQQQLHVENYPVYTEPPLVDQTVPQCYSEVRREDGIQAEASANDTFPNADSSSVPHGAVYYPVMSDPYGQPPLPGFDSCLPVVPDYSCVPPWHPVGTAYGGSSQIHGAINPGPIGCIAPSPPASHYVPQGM
Procedure, shortened: (§1)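 Fragment (200 µM) or vehicle was incubated for 3 h with triplicate HEK293T lysate samples of 495 µg, which were then treated with Biotin-Ahx-Ub-VS at 0.5 µM final for 1 h. Labelled DUBs were enriched on NeutrAvidin, digested with LysC and trypsin, and analysed by diaPASEF LC-MS/MS. Values are average log2 fragment/vehicle ratios from an unpaired t-test on global-median-normalised Spectronaut label-free quantities, using proteins with ≥2 unique peptides.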

ATXN3 = ATXN3 (UniProt P54252)
Sequence of ATXN3 (P54252 whole entry): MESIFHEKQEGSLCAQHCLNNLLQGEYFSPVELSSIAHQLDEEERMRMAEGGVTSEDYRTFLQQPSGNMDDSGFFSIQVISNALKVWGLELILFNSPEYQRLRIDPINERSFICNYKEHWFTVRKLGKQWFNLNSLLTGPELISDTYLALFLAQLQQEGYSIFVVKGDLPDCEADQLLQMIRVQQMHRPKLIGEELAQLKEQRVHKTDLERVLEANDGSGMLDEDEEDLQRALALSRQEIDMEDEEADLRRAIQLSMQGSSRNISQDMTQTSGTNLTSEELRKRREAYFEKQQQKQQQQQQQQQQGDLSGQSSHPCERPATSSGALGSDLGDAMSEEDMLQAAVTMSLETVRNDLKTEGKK
Procedure, shortened: as §1

BAP1 = target: T2, BAP1 (UniProt Q92560)
T2 sequence (whole entry): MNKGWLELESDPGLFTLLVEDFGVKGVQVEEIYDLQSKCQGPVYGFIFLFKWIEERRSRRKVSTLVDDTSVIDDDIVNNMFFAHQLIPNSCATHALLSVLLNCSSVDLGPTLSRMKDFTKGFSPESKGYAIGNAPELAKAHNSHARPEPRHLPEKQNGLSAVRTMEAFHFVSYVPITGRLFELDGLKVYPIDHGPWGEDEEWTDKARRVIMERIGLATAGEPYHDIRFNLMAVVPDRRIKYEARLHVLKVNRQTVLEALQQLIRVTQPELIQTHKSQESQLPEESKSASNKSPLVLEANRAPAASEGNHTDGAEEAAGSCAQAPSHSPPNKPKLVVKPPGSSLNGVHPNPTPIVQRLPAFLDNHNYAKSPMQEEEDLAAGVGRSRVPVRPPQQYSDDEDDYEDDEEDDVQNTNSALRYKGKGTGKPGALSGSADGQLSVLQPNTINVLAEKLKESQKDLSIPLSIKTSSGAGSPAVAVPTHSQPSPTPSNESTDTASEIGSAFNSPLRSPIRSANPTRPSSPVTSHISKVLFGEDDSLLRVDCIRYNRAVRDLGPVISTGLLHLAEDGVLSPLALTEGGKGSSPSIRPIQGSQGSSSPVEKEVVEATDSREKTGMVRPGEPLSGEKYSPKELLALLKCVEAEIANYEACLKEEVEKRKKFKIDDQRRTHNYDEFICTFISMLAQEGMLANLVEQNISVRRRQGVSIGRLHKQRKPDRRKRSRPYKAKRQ
Procedure, shortened: as §1

EIF3F = EIF3F (UniProt O00303)
Sequence of EIF3F (O00303 whole entry): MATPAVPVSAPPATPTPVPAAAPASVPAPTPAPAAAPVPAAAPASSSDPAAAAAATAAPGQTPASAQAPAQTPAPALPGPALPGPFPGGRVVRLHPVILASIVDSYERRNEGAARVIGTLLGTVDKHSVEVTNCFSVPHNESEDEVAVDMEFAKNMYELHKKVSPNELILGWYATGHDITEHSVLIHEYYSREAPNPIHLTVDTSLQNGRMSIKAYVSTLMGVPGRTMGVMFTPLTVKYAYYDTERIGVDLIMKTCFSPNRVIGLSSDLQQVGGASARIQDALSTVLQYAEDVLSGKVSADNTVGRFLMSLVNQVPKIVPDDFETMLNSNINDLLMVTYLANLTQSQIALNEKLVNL
Procedure, shortened: as §1

EIF3H = EIF3H (UniProt O15372)
Sequence of EIF3H (O15372 whole entry): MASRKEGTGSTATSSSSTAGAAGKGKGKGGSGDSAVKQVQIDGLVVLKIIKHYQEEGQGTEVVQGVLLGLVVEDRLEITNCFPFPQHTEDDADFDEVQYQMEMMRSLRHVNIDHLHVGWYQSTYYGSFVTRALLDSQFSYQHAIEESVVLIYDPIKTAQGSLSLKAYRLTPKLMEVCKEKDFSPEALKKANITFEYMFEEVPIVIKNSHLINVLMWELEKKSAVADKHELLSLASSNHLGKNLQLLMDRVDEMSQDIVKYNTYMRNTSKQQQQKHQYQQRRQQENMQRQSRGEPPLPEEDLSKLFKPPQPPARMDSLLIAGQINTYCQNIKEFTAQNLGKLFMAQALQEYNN
Procedure, shortened: as §1

FAM105A = target: T3, FAM105A (UniProt Q9NUU6)
T3 sequence (whole entry): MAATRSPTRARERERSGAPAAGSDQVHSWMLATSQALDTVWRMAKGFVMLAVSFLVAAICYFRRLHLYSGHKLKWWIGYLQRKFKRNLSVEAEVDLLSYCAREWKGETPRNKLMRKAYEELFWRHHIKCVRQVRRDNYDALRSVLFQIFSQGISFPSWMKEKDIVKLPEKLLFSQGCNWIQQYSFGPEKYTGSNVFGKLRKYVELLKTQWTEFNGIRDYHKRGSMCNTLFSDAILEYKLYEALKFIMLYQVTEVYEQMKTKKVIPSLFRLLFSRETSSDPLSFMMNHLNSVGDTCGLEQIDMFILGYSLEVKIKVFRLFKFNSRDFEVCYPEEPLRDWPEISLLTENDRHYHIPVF
Procedure, shortened: as §1

OTUB1 = OTUB1 (UniProt Q96FW1)
Sequence of OTUB1 (Q96FW1 whole entry): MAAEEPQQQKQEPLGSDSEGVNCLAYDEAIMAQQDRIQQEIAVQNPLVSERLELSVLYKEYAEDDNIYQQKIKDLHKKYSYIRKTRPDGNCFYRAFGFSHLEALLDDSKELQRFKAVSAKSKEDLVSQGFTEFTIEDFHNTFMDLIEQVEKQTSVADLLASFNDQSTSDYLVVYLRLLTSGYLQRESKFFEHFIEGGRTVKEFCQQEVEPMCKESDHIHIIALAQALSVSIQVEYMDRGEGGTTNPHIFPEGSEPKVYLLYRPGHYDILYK
Procedure, shortened: as §1

OTUD4 = target: T4, OTUD4 (UniProt Q01804)
T4 sequence (whole entry): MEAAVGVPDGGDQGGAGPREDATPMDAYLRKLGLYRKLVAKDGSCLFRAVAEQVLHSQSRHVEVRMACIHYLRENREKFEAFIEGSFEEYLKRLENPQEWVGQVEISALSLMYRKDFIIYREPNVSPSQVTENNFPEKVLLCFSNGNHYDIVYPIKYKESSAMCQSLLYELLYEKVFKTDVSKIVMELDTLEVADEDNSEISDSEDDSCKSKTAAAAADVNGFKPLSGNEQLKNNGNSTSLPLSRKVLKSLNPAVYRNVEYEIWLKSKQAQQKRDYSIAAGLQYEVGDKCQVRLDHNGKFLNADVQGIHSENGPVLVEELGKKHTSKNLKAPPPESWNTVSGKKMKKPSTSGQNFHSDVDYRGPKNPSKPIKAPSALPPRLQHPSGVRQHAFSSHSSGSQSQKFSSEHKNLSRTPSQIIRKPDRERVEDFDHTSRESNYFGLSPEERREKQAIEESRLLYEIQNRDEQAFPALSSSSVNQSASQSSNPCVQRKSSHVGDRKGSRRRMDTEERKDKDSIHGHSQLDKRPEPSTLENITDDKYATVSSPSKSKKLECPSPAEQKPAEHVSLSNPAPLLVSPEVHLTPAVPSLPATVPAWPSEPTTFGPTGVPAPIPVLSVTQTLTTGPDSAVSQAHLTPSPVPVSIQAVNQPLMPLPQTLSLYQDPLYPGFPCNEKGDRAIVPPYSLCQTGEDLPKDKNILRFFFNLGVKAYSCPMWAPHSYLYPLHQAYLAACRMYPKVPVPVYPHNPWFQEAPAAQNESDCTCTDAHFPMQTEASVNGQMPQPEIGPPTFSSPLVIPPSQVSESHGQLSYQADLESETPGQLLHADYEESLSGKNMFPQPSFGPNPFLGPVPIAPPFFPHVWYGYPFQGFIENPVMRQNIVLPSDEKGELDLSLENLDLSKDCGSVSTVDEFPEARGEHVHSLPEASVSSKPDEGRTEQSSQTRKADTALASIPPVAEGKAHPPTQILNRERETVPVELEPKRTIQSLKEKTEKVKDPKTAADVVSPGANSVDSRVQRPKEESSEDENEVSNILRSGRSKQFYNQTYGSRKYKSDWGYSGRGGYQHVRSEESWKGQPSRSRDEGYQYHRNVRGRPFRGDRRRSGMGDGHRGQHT
Procedure, shortened: as §1

OTUD5 = target: T5, OTUD5 (UniProt Q96G74)
T5 sequence (whole entry): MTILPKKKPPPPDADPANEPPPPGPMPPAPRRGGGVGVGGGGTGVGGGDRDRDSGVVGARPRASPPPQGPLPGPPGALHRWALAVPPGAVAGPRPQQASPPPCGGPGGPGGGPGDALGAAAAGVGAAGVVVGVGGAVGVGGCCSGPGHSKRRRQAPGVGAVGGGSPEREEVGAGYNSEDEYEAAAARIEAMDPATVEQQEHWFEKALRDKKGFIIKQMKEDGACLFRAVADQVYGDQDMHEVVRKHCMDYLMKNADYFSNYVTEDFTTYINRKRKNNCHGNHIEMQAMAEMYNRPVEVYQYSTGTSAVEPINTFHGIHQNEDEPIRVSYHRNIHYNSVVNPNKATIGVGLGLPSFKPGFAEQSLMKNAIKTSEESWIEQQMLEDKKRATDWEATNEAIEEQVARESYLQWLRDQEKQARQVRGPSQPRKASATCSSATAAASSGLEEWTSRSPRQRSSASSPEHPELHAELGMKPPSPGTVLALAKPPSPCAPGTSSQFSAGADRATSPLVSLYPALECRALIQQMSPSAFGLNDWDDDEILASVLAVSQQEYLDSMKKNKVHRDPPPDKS
Procedure, shortened: as §1

Measured: log2 ratio of Biotin-Ahx-Ub-VS probe labelling

Cc1cc(C(=O)NC2CCN(C(=O)CCl)CC2)no1
inactive: ALG13 0.0715 | ATXN3 -0.572 | BAP1 -0.339 | EIF3F -0.05 | EIF3H 0.0609 | FAM105A 0.133 | OTUB1 -0.0459 | OTUD4 -0.297 | OTUD5 -0.298
